According to PubChem BioAssay:
For part of these data: Measured potencies and affinities stand elsewhere. Calls of active or inactive are those of the source.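 The calls were made as follows, unless noted: active = compound raising the membrane signal above positive-control mean plus 3 SD in both repeats, and a primary screen hit; inactive = the rest.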

Legend:
[1] = tested on: TRPC4 beta (transient receptor potential cation channel C4), mouse; assay: activators of mouse TRPC4 channel, confirmation, cell-based, Fluo4 calcium, HEK293 TRPC4beta/mu-opioid, duplicates, 10 µM (AID 2426;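 active = fluorescence ratio normalized to control raised more than 50% in primary screen plus both repeat runs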;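 as to activation: percent rise of integrated ratio over buffer wells lacking compound which define 0%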); conditions: Fluo4 calcium fluorescence, at 10 µM; active compounds read high
[2] = tested on: transient receptor potential cation channel C4 beta (TRPC4), mouse; assay: activators of mouse TRPC4 channel, confirmation, cell-based, second round, Fluo4, HEK293 TRPC4beta/mu-opioid, 1 µM (AID 2461;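 active = primary screen active and over 50% activation in each of two duplicate runs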); conditions: Fluo4 calcium fluorescence, at 1 µM; active compounds read high
[3] = tested on: TRPC4 (transient receptor potential cation channel C4 beta), mouse; assay: positive allosteric modulators of mouse TRPC4, confirmation, cell-based, second round, Fluo-4, HEK293 TRPC4beta/mu-opioid, 1 µM (AID 2554;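 active = primary screen hit whose fluorescence ratio, in both repeats, exceeds the weak agonist control mean by 3 SD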); conditions: DAMGO EC20, Fluo-4 calcium flux, at 1 µM; active compounds read high
[4] = tested on: TRPC4 beta (transient receptor potential cation channel C4), mouse; assay: positive allosteric modulators of mouse TRPC4, confirmation, cell-based, Fluo-4, HEK293 TRPC4beta/mu-opioid (AID 2555;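 active = primary screen hit whose calcium fluorescence ratio, in both repeats, exceeds the weak agonist control mean by 3 SD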); conditions: DAMGO EC20, Fluo-4 calcium flux, at 10 µM; active compounds read high
[5] = biological target: Short transient receptor potential channel 4 (Mus musculus) (UniProt Q9QUQ5); assay: inhibitors of mouse TRPC4 channel, confirmation, cell-based, Fluo4, HEK293 TRPC4beta/mu-opioid (AID 2636;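 active = calcium signal cut by more than 3 SD below the full-agonist control yet still positive, in both repeats and the earlier primary screen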); conditions: DAMGO, Fluo4 calcium flux, at 10 µM; active compounds read high
Sequence of Short transient receptor potential channel 4 (Mus musculus) (Q9QUQ5 whole entry, looked up): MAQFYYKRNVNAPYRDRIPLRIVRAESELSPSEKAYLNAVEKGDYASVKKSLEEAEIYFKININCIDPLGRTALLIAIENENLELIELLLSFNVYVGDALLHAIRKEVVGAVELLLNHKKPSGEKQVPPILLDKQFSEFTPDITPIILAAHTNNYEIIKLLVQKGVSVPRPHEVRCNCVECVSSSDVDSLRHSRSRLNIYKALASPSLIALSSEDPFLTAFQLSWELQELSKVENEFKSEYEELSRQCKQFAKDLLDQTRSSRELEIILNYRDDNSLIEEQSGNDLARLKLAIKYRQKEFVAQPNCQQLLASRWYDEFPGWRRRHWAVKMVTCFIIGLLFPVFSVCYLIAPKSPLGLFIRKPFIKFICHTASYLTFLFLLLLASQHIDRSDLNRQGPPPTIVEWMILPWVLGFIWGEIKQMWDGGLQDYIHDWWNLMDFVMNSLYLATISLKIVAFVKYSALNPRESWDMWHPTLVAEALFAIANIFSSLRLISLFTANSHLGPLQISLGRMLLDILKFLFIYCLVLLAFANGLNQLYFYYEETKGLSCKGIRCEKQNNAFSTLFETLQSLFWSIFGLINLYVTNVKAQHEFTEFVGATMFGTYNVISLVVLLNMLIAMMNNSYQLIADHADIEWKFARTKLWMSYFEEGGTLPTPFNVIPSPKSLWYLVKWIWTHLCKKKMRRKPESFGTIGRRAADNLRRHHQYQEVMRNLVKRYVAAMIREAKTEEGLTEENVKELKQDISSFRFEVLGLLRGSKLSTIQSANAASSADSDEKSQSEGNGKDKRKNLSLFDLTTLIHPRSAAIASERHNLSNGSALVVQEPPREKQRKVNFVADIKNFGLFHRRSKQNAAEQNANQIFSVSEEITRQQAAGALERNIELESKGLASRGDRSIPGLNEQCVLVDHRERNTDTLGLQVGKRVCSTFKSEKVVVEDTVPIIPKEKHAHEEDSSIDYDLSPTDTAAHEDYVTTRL

[6] = biological target: Short transient receptor potential channel 4 (Mus musculus) (UniProt Q9QUQ5); assay: inhibitors of mouse TRPC4 channel, confirmation, cell-based, second round, Fluo4, HEK293 TRPC4beta/mu-opioid, 1 µM (AID 2637;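 active = calcium signal ratio cut to more than 3 SD under the fully stimulated control mean yet still positive, in both repeats and the primary screen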); conditions: Fluo4 calcium flux, DAMGO, at 1 µM; active compounds read high
[7] = biological target: Short transient receptor potential channel 4 (Mus musculus) (UniProt Q9QUQ5); assay: mouse TRPC4 channel activators, dose response, cell-based, HEK293 TRPC4/mu-opioid, Fluo-4 calcium (AID 434937;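 active = primary screen activator hit with a dose response curve and TRPC4 channel activation at any tested dose; inactive = no activation, no dose response, or not a primary hit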)
[8] = biological target: Short transient receptor potential channel 4 (Mus musculus) (UniProt Q9QUQ5); assay: TRPC4 positive allosteric modulators, dose response, cell-based, HEK293 TRPC4/mu-opioid, Fluo-4 calcium, EC20 DAMGO (AID 434941;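 active = earlier screen potentiator hit that boosts the TRPC4 ion channel at some dose, with a dose response; inactive = no potentiation, no dose response, or not a prior hit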;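 also: calcium entry triggered by an EC20 dose of DAMGO at the co-expressed mu-opioid receptor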)
[9] = biological target: Short transient receptor potential channel 4 (Mus musculus) (UniProt Q9QUQ5); assay: mouse TRPC4 channel inhibitors, dose response, cell-based, HEK293 TRPC4/mu-opioid, Fluo-4 calcium (AID 434942;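 active = primary screen inhibitor hit that blocks the TRPC4 channel at some tested dose, yielding a dose curve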)
[10] = biological target: Short transient receptor potential channel 6 (Mus musculus) (UniProt Q61143); assay: inhibition of mouse TRPC6 channel, confirmation, selectivity assay for TRPC4 inhibitor project, cell-based, HEK293, membrane potential dye, duplicate (AID 434948;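 active = active in primary screen and both duplicates, each dropping signal beyond three positive-control SD with fluorescence still positive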); conditions: HEK293 TRPC6, membrane potential dye fluorescence, at 10 µM, stimulated with maximal-effect acetylcholine; active compounds read high
Sequence of Short transient receptor potential channel 6 (Mus musculus) (Q61143 whole entry, looked up): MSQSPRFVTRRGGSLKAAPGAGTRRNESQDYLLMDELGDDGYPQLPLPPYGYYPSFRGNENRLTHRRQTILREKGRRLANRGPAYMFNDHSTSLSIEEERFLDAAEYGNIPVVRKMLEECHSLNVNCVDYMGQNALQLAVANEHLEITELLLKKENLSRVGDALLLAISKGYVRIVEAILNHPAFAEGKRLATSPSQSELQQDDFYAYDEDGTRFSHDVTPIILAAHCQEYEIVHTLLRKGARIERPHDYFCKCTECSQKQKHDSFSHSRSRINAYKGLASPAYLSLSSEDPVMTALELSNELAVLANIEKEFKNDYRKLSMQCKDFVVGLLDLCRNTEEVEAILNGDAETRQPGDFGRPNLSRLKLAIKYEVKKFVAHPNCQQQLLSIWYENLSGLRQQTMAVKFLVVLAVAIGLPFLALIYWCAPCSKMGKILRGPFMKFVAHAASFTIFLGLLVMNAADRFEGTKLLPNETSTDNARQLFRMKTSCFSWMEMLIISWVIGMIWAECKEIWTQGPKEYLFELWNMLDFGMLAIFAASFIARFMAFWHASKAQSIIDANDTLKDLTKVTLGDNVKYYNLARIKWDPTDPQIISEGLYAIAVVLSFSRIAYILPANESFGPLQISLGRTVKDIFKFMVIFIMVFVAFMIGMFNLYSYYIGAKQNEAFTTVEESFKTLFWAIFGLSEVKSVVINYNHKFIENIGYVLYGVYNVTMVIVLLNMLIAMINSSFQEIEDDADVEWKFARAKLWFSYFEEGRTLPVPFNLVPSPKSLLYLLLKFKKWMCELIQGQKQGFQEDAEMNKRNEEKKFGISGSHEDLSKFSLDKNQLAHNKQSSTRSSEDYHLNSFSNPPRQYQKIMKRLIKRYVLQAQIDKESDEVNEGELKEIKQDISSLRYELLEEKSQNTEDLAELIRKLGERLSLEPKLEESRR

[11] = biological target: Short transient receptor potential channel 6 (Mus musculus) (UniProt Q61143); assay: activation of mouse TRPC6 channel, confirmation, selectivity assay for TRPC4 activator project, cell-based, HEK293, membrane potential dye, duplicate (AID 434950;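 active = membrane potential signal rise above negative control mean plus 3 SD in both duplicates, also active in the earlier TRPC4 screen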); conditions: HEK293 TRPC6, membrane potential fluorescence, at 10 µM; active compounds read high
[12] = biological target: Short transient receptor potential channel 6 (Mus musculus) (UniProt Q61143); assay: TRPC6 potentiation by TRPC4 potentiator hits, confirmation, selectivity assay for TRPC4 potentiator project, HEK293 cells, membrane potential dye, duplicate (AID 434952); conditions: HEK293 TRPC6, membrane potential dye fluorescence, at 10 µM, maximal acetylcholine added after compound; active compounds read high
[13] = biological target: Short transient receptor potential channel 4 (Mus musculus) (UniProt Q9QUQ5); assay: calcium flux activators in TRPC4/5HT1a cells, counter-screen for TRPC4 activator project, cell-based, second counter screen, HEK293 TRPC4/5HT1a, Fluo-4 (AID 434977;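 active = calcium signal rise above buffer-control mean plus 5 SD in both duplicates, and also a hit in the primary screen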;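 as to activation: plate controls were assay buffer for no effect and maximal serotonin response for full effect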); conditions: Fluo-4 calcium flux, at 10 µM; active compounds read high
[14] = calcium flux inhibitors in TRPC4/5HT1a cells, confirmation, counter-screen for TRPC4 inhibitor project, cell-based, second counter screen, HEK293 TRPC4/5HT1a, Fluo-4 (AID 434978;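 active = primary screen active whose calcium signal fell more than 3 SD beyond the full-serotonin control mean in both duplicate plates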;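 also: serotonin given first at submaximal then at maximal dose after compound preincubation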); conditions: Fluo-4 calcium flux, at 10 µM, serotonin added to trigger calcium flux; active compounds read high
[15] = tested on: TRPC4 (mouse), co-expressed with 5HT1a in HEK293; assay: calcium flux potentiators in TRPC4/5HT1a cells, confirmation, counter-screen for TRPC4 potentiator project, cell-based, second counter screen, HEK293 TRPC4/5HT1a, Fluo-4 (AID 434979;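 active = signal rise over 3 SD above mean of control wells given weak agonist, in both repeats and first screen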); conditions: Fluo-4 calcium flux, at 10 µM, serotonin added at its EC20 dose; active compounds read high
[16] = calcium flux activation in mu-opioid HEK293 cells, confirmation, counter-screen for TRPC4 activator project, cell-based, HEK293 mu-opioid receptor line (AID 449723;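 active = hit in primary screen, with calcium signal over 5 SD above buffer well mean in both duplicates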;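 also: counter screen cells carry the mu-opioid receptor alone and lack TRPC4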); conditions: Fluo-4 calcium fluorescence, at 10 µM; active compounds read high
[17] = calcium flux enhancement in mu-opioid HEK293 cells, confirmation, counter-screen for TRPC4 allosteric potentiator project, cell-based, HEK293 mu-opioid receptor line (AID 449724;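 active = calcium signal rise more than 3 SD above the low-dose agonist control mean, in both duplicate plates and the primary screen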); conditions: Fluo-4 calcium flux, at 10 µM, compound added before EC20 DAMGO stimulus; active compounds read high

CC(C)c1ccc(C(C)NCCS(=O)(=O)c2ccc(Br)cc2)cc1 (stereo not given)
active: potentiation [15] 21.2%
inactive: outcome [1] | outcome [2] | outcome [3] | outcome [4] | outcome [5] | outcome [6] | outcome [7] | outcome [8] | outcome [9] | outcome [10] | outcome [11] | outcome [12] | outcome [13] | outcome [14] | outcome [16] | outcome [17]

N=C(N)SCc1cn2ccccc2n1
active: potentiation [15] 8.53%
inactive: outcome [1] | outcome [2] | outcome [3] | outcome [4] | outcome [5] | outcome [6] | outcome [7] | outcome [8] | outcome [9] | outcome [10] | outcome [11] | outcome [12] | outcome [13] | outcome [14] | outcome [16] | outcome [17]

CCc1cc2c3c(c(=O)oc2cc1OCC(=O)OC)CCCC3
inactive: outcome [1] | outcome [2] | outcome [3] | outcome [4] | outcome [5] | outcome [6] | outcome [7] | outcome [8] | outcome [9] | outcome [10] | outcome [11] | outcome [12] | outcome [13] | outcome [14] | outcome [15] | outcome [16] | outcome [17]

CCCCN(C)CCNC(=O)C1CCCN(S(=O)(=O)c2cccc3nsnc23)C1 (stereo not given)
active: potentiation [3] 11% | potentiation [15] 7.12%
inactive: outcome [1] | outcome [2] | outcome [4] | outcome [5] | outcome [6] | outcome [7] | outcome [8] | outcome [9] | outcome [10] | outcome [11] | outcome [12] | outcome [13] | outcome [14] | outcome [16] | outcome [17]

Cc1ccc(-c2cc(C(=O)NCCCN3CCCC3)c3ccccc3n2)cc1C
inactive: outcome [1] | outcome [2] | outcome [3] | outcome [4] | outcome [5] | outcome [6] | outcome [7] | outcome [8] | outcome [9] | outcome [10] | outcome [11] | outcome [12] | outcome [13] | outcome [14] | outcome [16] | outcome [17]
active: potentiation [15] 17.7%

COc1ccc(CCn2c(N)c(C#N)c3nc4ccccc4nc32)cc1OC
inactive: outcome [1] | outcome [2] | outcome [3] | outcome [4] | outcome [5] | outcome [6] | outcome [7] | outcome [8] | outcome [9] | outcome [10] | outcome [11] | outcome [12] | outcome [13] | outcome [14] | outcome [15] | outcome [16] | outcome [17]

CCn1c(/C=C/Nc2ccccc2)[n+](CC)c2ccc(Cl)cc21
inactive: outcome [1] | outcome [2] | outcome [3] | outcome [4] | outcome [5] | outcome [6] | outcome [7] | outcome [8] | outcome [9] | outcome [10] | outcome [11] | outcome [12] | outcome [13] | outcome [14] | outcome [15] | outcome [16] | outcome [17]

Cc1cccc(C)c1OCC(=O)N1CC2(C)CC1CC(C)(C)C2 (stereo not given)
inactive: outcome [1] | outcome [2] | outcome [3] | outcome [4] | outcome [5] | outcome [6] | outcome [7] | outcome [8] | outcome [9] | outcome [10] | outcome [11] | outcome [12] | outcome [13] | outcome [14] | outcome [15] | outcome [16] | outcome [17]

Cc1ccc(C)n1-c1nnc(N2CCC(C(=O)NCCCN3CC(C)CC(C)C3)CC2)s1 (stereo not given)
inactive: outcome [2] | outcome [3] | outcome [4] | outcome [5] | outcome [6] | outcome [7] | outcome [8] | outcome [9] | outcome [10] | outcome [11] | outcome [12] | outcome [14] | outcome [15] | outcome [16] | outcome [17]
active: activation [1] 67% | activation [13] 20.3%

CCOP(=O)(c1ccccc1)c1nc(-c2ccccc2Cl)oc1N1CCCCC1 (stereo not given)
inactive: outcome [1] | outcome [2] | outcome [3] | outcome [5] | outcome [6] | outcome [7] | outcome [8] | outcome [9] | outcome [10] | outcome [11] | outcome [12] | outcome [13] | outcome [14] | outcome [16] | outcome [17]
active: potentiation [4] 23% | potentiation [15] 30.9%

CCN(CCNC(=O)C1CCCN(c2ncnc3c2nc2n3CCCCC2)C1)Cc1ccccc1 (stereo not given)
active: potentiation [3] 18% | potentiation [4] 10%
inactive: outcome [1] | outcome [2] | outcome [5] | outcome [6] | outcome [7] | outcome [8] | outcome [9] | outcome [10] | outcome [11] | outcome [12] | outcome [13] | outcome [14] | outcome [15] | outcome [16] | outcome [17]

Clc1ccc(Cl)c(OCCCCN2CCNCC2)c1
inactive: outcome [1] | outcome [2] | outcome [3] | outcome [5] | outcome [6] | outcome [7] | outcome [8] | outcome [9] | outcome [10] | outcome [11] | outcome [12] | outcome [13] | outcome [14] | outcome [16] | outcome [17]
active: potentiation [4] 13% | potentiation [15] 6.61%

c1ccc(Cc2nc3ccccc3n2Cc2ccccc2)cc1
inactive: outcome [1] | outcome [2] | outcome [3] | outcome [4] | outcome [5] | outcome [6] | outcome [7] | outcome [8] | outcome [9] | outcome [10] | outcome [11] | outcome [12] | outcome [13] | outcome [14] | outcome [15] | outcome [16] | outcome [17]

COc1ccc(-n2ncc3c(N4CCc5ccccc54)ncnc32)cc1
inactive: outcome [1] | outcome [2] | outcome [3] | outcome [4] | outcome [5] | outcome [6] | outcome [7] | outcome [8] | outcome [9] | outcome [10] | outcome [11] | outcome [12] | outcome [13] | outcome [14] | outcome [15] | outcome [16] | outcome [17]

CCCN1CCC(NC(=O)Cc2cccc(C)c2)CC1
inactive: outcome [1] | outcome [2] | outcome [3] | outcome [4] | outcome [5] | outcome [6] | outcome [7] | outcome [8] | outcome [9] | outcome [10] | outcome [11] | outcome [12] | outcome [13] | outcome [14] | outcome [15] | outcome [16] | outcome [17]
